Assay [1] has as its system Plasmodium falciparum Sir2 (PF13_0152, Sir2A). As to the kind of experiment: pfSir2 binders on small-molecule microarrays, primary screen, biochemical, small-molecule microarray, 635 nm fluorescence (AID 1098).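 Note: score merges spot fluorescence intensity with its signal-to-noise ratio.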 The conditions noted are these: small-molecule microarray binding, fluorescence 635 nm; higher = more signal.
Assay [2] in a line: small-molecule microarray binders of probe aDKK1, primary screen, biochemical, biotinylated probe, 635/667 nm fluorescence (AID 1099).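 Note: score merges 667nm spot fluorescence with signal to noise across triplicate slides.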 The conditions noted are these: higher = more signal.
Assay [3] is described as follows: small-molecule microarray binders of probe aCHRDL2, primary screen, biochemical, biotinylated probe, 635/667 nm fluorescence (AID 1100). Particulars: higher = more signal.
Assay [4] is described as follows: splicing luciferase reporter signal modulators, primary screen, spliceosome inhibition project, cell-based, HEK293, splice +/- reporter (AID 1101).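 Note: HEK293 cells carrying a splicing-competent luciferase reporter gene; test concentration not given here.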 Particulars: luminescence, 24 h, higher = more signal, called active from +8 up or from −8 down. In general terms: Reporter assays use an easily measured gene product as a stand-in for the process of interest.
The target in assay [5] is Fibroblast growth factor 10 (Homo sapiens) (UniProt O15520). As to the kind of experiment: FGF10 binders on small-molecule microarrays, primary screen, biochemical, small-molecule microarray, 635 nm fluorescence (AID 1102). The conditions noted are these: FGF10 binding, fluorescence 635 nm, higher = more signal.
Fibroblast growth factor 10 (Homo sapiens), sequence (O15520 whole entry, looked up): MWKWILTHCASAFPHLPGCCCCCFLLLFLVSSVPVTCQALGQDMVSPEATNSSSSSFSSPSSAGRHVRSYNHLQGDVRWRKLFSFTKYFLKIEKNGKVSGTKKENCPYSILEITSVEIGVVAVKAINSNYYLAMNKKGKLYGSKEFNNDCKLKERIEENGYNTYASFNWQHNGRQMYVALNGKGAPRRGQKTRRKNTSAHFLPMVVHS
Assay [6] relates to glycogen synthase kinase-3 (GSK3A per assay name; protocol says GSK3B). As to the kind of experiment: GSK3 binders on small-molecule microarrays, primary screen, biochemical, small-molecule microarray, 635 nm fluorescence, GSK3A (AID 1103). Note: the record names both GSK3A and GSK3B. Particulars: small-molecule microarray binding, fluorescence 635 nm; higher = more signal.
Assay [7] addresses Epidermal growth factor receptor (Homo sapiens) (UniProt P00533). As to the kind of experiment: EGFR binders on small-molecule microarrays, primary screen, biochemical, small-molecule microarray, 635 nm fluorescence (AID 1104).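 Note: score merges 667 nm emission intensity with spot signal to noise over triplicate slides.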 The conditions noted are these: EGFR binding, higher = more signal.
The target of assay [8] is Follistatin-related protein 3 (Homo sapiens) (UniProt O95633). Put plainly: FSTL3 binders on small-molecule microarrays, primary screen, biochemical, small-molecule microarray, 635 nm fluorescence (AID 1105).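 Note: score merges emission near 667 nm and signal to noise per printed spot across three slides.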 The conditions noted are these: FSTL3 binding, higher = more signal.
Follistatin-related protein 3 (Homo sapiens), sequence (O95633 whole entry, looked up): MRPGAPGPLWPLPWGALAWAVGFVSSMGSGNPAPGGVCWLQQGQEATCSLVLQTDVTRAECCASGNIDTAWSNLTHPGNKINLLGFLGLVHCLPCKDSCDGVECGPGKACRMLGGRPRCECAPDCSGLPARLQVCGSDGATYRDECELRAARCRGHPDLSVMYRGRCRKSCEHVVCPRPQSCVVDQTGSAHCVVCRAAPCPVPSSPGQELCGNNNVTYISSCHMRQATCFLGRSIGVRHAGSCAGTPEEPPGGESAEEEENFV
For assay [9], the target named is Dickkopf-related protein 1 (Homo sapiens) (UniProt O94907). As to the kind of experiment: DKK1 binders on small-molecule microarrays, primary screen, biochemical, small-molecule microarray, 635 nm fluorescence scan (AID 1106).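 Note: score merges emission near 667 nm with signal to noise over three replicate slides.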 Particulars: DKK1 binding, higher = more signal.
Dickkopf-related protein 1 (Homo sapiens), sequence (O94907 whole entry, looked up): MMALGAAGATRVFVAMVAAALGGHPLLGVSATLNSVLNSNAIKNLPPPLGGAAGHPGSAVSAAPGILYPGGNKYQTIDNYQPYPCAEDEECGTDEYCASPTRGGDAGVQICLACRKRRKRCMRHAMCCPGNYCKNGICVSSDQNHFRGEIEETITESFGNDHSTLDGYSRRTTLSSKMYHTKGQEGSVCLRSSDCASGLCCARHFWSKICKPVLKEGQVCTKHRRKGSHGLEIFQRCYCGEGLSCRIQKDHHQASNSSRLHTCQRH
Assay [10] relates to Inhibin beta A chain (activin A). As to the kind of experiment: INHBA (activin A) binders on microarrays, primary screen, biochemical, small-molecule microarray, 635 nm fluorescence scan (AID 1107).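 Note: mouse activin A protein probed at 4.33 µg/mL on printed slides; score merges bound-protein fluorescence near 667 nm with spot signal-to-noise.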 The conditions noted are these: small-molecule microarray binding, higher = more signal.
Assay [11] deals with Human papillomavirus type 1a protein E7 (residues 44-93). Put plainly: HPV1a E7 fragment binders on microarrays, primary screen, biochemical, small-molecule microarray, residues 44-93, 635 nm fluorescence (AID 1108).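 Note: E7 fragment applied at 1 µg/mL in TBST for 1 h at 4 C; score combines spot fluorescence with its signal to noise ratio.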 Particulars: small-molecule microarray binding, fluorescence 635 nm; higher = more signal.
Assay [12] can be described thus: modulators of HCV replicon luciferase signal, primary screen, HCV replication inhibitor project, Huh7 cells, luciferase reporter (AID 1109).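 Note: huh7 hepatoma cells harbouring a luciferase neomycin HCV replicon reporter; luciferase luminescence as measure of HCV replicon replication; test concentration not given here.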 Particulars: 48 h, higher = more signal. In general terms: Replicon systems follow genome replication, usually without infectious particles.
The target in assay [13] is Left-right determination factor 2 (Homo sapiens) (UniProt O00292). Put plainly: LEFTY2 binders on small-molecule microarrays, primary screen, biochemical, small-molecule microarray, 635 nm fluorescence scan (AID 1110). The conditions noted are these: LEFTY2 binding, higher = more signal.
Left-right determination factor 2 (Homo sapiens), sequence (O00292 whole entry, looked up): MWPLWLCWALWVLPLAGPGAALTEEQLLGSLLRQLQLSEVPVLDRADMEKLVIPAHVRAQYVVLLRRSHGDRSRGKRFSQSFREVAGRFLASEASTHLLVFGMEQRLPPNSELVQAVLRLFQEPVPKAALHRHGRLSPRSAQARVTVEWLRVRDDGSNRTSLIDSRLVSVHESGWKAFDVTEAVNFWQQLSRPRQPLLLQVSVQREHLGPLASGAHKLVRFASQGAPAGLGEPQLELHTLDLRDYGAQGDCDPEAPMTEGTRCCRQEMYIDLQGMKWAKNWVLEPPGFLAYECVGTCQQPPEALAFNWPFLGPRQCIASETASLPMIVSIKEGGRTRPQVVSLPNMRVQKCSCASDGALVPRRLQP
Assay [14] deals with Calmodulin-1 (Homo sapiens) (UniProt P0DP23). Put plainly: CALM1 binders on microarrays, EGTA buffer, profiling panel, biochemical, small-molecule microarray, Cy5-labelled CALM1 (AID 1111).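 Note: labelled calmodulin applied in Tris saline Tween buffer holding calcium plus EGTA and DTT.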 Particulars: Cy5-CALM1 binding fluorescence, higher = more signal.
The target is the same in assay [15]. As to the kind of experiment: calcium-bound CALM1 binders on microarrays, profiling panel, artefact control for SMM control-protein annotation, biochemical, small-molecule microarray, Cy5-labelled CALM1, plus calcium (AID 1112).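 Note: score merges spot fluorescence with signal to noise from triplicate slides.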 Particulars: Cy5-CALM1 binding fluorescence, higher = more signal.
Assay [16] can be described thus: small-molecule microarray binders of probe aWnt5a, primary screen, biochemical, biotinylated probe, 635/667 nm fluorescence (AID 1113).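 Note: score merges 667 nm fluorescence intensity with signal-to-noise per printed feature.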 Particulars: higher = more signal.
A short description of assay [17]: small-molecule microarray binders of probe aShh, primary screen, biochemical, biotinylated probe, 635/667 nm fluorescence (AID 1114).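 Note: probe is biotin-labelled aShh protein from a stem cell growth factor screen; measures binding of labelled protein to compounds printed on the slide; score merges feature fluorescence at 667 nm with signal-to-noise.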 The conditions noted are these: higher = more signal.
The nature of assay [18]: small-molecule microarray binders of probe aNog, primary screen, biochemical, biotinylated probe, 635/667 nm fluorescence (AID 1115).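 Note: probe is biotinylated aNog protein used at 0.15 µg/mL for 1 h at 4 C; z-score combines 667 nm fluorescence of each spot with its signal to noise.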 Particulars: higher = more signal.
The target in assay [19] is Torsin-1A-interacting protein 1 (Homo sapiens) (UniProt Q5JTV8). Put plainly: LAP1 binders from COS7 cell lysate, primary screen, small-molecule microarray, 635/667 nm fluorescence (AID 1116). The conditions noted are these: COS7-hLAP1 lysate binding, 635 nm fluorescence, higher = more signal.
Torsin-1A-interacting protein 1 (Homo sapiens), sequence (Q5JTV8 whole entry, looked up): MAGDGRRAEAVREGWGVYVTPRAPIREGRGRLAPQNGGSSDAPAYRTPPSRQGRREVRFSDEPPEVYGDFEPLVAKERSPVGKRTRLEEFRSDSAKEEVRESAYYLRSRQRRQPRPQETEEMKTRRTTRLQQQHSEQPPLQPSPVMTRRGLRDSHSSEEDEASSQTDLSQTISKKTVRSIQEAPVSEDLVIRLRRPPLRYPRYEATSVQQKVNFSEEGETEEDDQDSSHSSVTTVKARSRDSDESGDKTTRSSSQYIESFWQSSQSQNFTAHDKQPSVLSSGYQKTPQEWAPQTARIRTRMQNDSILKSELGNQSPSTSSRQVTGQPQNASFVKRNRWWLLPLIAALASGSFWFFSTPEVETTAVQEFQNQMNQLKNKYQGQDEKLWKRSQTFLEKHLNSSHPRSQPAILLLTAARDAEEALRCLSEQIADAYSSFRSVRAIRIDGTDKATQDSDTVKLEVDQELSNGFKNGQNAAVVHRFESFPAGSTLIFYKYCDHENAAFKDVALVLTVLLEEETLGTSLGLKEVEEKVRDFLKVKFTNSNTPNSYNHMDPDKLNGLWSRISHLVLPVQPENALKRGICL
Assay [20] deals with Alpha-bungarotoxin (Bungarus multicinctus) (UniProt P60615). As to the kind of experiment: alpha-bungarotoxin binders on microarray, profiling panel, artefact control for SMM control protein annotation, biochemical, small-molecule microarray, Alexa647 label, 635/667 nm fluorescence (AID 1117). Particulars: alpha-BTX-A647 binding fluorescence, higher = more signal.
Alpha-bungarotoxin (Bungarus multicinctus), sequence (P60615 whole entry, looked up): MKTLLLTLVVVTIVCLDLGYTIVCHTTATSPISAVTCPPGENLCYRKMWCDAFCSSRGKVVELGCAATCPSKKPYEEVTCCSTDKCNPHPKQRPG

Each structure is given as a SMILES string. Calls of active or inactive are those of the source.

Epidermal growth factor receptor (Homo sapiens), sequence (P00533 whole entry, looked up): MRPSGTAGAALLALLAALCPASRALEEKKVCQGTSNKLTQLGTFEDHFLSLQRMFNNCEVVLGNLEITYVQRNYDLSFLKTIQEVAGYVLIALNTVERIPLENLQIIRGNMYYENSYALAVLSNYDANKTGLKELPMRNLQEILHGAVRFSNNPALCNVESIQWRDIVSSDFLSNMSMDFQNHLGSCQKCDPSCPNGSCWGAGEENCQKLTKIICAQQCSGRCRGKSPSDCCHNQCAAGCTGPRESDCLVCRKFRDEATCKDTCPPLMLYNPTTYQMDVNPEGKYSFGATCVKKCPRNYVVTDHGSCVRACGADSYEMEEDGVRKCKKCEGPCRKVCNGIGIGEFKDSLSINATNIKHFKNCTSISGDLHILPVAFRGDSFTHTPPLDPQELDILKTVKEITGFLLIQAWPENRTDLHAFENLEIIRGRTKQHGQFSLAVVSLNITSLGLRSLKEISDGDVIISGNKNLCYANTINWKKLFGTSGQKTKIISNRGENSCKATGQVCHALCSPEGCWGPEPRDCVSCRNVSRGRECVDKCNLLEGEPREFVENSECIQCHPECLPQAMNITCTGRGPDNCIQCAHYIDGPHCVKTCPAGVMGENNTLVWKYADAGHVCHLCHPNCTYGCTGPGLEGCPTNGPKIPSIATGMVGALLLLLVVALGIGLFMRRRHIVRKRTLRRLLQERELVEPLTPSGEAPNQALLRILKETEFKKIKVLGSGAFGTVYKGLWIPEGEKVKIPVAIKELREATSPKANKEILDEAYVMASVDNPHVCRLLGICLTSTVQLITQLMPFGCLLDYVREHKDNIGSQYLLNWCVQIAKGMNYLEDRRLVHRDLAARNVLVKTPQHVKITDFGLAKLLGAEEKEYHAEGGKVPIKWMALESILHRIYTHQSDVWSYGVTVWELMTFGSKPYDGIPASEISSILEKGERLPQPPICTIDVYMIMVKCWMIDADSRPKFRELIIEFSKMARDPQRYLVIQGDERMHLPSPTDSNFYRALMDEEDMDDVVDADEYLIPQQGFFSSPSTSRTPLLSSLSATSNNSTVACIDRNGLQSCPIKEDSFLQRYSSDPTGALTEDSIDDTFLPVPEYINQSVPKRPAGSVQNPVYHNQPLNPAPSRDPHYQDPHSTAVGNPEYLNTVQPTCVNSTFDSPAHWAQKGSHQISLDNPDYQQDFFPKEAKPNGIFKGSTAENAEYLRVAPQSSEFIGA

Consider `CCCC[C@H]1OB(O)C[C@H]2C1=C(COc1ccccc1)C[C@H]1C(=O)C=CC(=O)[C@H]12`, for which the composite z-score in assay [1] was 0.268; in assay [2], 1.07; in [3], -0.56; in assay [5], 0.638; in assay [6], 0.474; in [7] it was 0.286. For the same molecule, the composite z-score was 1.02 in assay [8]; 0.966 in assay [9]; 0.825 in assay [10]; 0.0194 in [11]; 0.406 in [13]; -0.415 in assay [14]. In addition, the composite z-score in assay [15] was -0.68; in assay [16], -0.152; in [17], -0.283; in [18], -0.295; in assay [19] it was 0.0135; in [20] it was -0.388. In addition, the z-score in assay [4] is -0.171 (inactive); in assay [12], -1.36.

Regarding `CC(C)(C)N1CC=CC23O[C@@H]4C=CCCOC(=O)C4[C@H]2C(=O)N(CCCCCCO)[C@@H]3C1=O` (stereo not given in full), the composite z-score was 1.34 in assay [1]; 0.017 in assay [2]; 0.0876 in assay [3]; -0.0479 in assay [5]; -0.404 in assay [6]; -1.09 in assay [7]. Further, the composite z-score in assay [8] is -0.63; in assay [9], -0.983; in assay [10], 0.406; in [11], 0.315; in [13], -0.807; in assay [14] it was -0.338. Further, the composite z-score is 0.195 in [15]; -0.167 in [16]; -0.352 in assay [17]; -0.0207 in assay [18]; 0.348 in assay [19]; 1.07 in assay [20]. The z-score was 0.416 (inactive) in assay [4] and 0.0358 in [12].

As for `C=CCNC(=O)[C@@H]1[C@H]2C(=O)O[C@H](c3ccccc3)[C@H](c3ccccc3)N2[C@H](c2ccc(OCCO)cc2)[C@@]12C(=O)Nc1ccc(C#CC3(O)CCCCCC3)cc12`, the composite z-score in assay [1] came to 1.42; in assay [2], 0.535; in assay [3] it was 0.65; in [5], 0.986; in [6] it was 1.22; in assay [7], 0.378. For the same molecule, the composite z-score in assay [8] was 0.826; in assay [9] it was 0.371; in [10], -0.0995; in assay [11], 1.12; in assay [13], 0.367; in assay [14], 0.92. The composite z-score in assay [15] is 0.0835; in [16] it was -0.0203; in assay [17], -0.278; in [18], 0.822; in assay [19], 0.699; in assay [20], 1.35. Moreover, the z-score in assay [4] is -1.43 (inactive); in assay [12], -2.43.

As for `CC(C)(C)OC(=O)CC[C@@]1(C(=O)NCCN2CCOCC2)N=C(c2ccc(OCCCO)cc2)O[C@@H]1c1ccccc1CN=[N+]=[N-]`, the composite z-score was 1.49 in assay [1]; 0.455 in [2]; 0.454 in assay [3]; 0.08 in assay [5]; 0.139 in assay [6]; -0.088 in assay [7]. Also, the composite z-score is -0.205 in assay [8]; -0.45 in assay [9]; 0.67 in assay [10]; 1.02 in assay [11]; -0.345 in assay [13]; 1.98 in [14]. In addition, the composite z-score is -0.0256 in assay [15]; 0.0219 in assay [16]; -0.324 in assay [17]; -0.481 in [18]; 0.462 in assay [19]; 0.519 in assay [20]. The values for the z-score in assay [4] and in assay [12] were -0.268 (inactive) and -0.0116, respectively.

Regarding `CCCC=C(CCC)[C@@H](NC(=O)OCC(C)C)c1ccc(C(=O)OC)cc1`, the composite z-score was 0.458 in [1]; -0.315 in assay [2]; -0.411 in [3]; 0.674 in assay [5]; 0.788 in assay [6]; 0.471 in assay [7]. Besides, the composite z-score was 0.414 in assay [8]; 0.85 in assay [9]; -0.155 in assay [10]; 0.903 in [11]; 0.66 in assay [13]; 0.059 in assay [14]. Also, the composite z-score in assay [15] is -0.307; in assay [16] it was -0.217; in assay [17], -0.138; in assay [18] it was -0.0496; in assay [19], 0.0246; in assay [20] it was -0.376. For the same molecule, the z-score in [4] was -2.36 (inactive); in assay [12], -1.02.

The record behind these values is PubChem BioAssay.
